Measured values as given in PubChem BioAssay AID1508649 (National Center for Advancing Translational Sciences (NCATS), 2021).
Among all 43,000 compounds or so, about 830 (1.9%) were called active. Roughly 30% stayed inconclusive and do not appear here. The calls were made as follows: active = clear falling dose curves in both reporters; inconclusive = both reporters move, but less clearly or upward; inactive = either reporter flat; the % is the NLuc reporter signal. The entries come from a sample that favours actives as a whole.

Assay: Cell-based coincidence reporter assay to measure PMP22 gene transcription in S16 Pmp22-F2sN cells - Primary screen
Details: S16 Pmp22-F2sN Schwann cells (luciferase reporters placed in the Pmp22 gene), FLuc/NLuc coincidence luminescence, 24 h; series mostly up to 57.5 µM; activity change, negative = inhibition: at the top concentration
Description: Assay Provider: Jim Inglese Ph.D. National Center for Advancing Translational Science, National Institutes of Health, Rockville, MD CMT is a heterogeneous group of neurological disorders that affect approximately 1 in 2,500 people. In particular, the most common form of CMT, CMT1A is genetically linked to the duplication of the PMP22 gene which leads to Schwann cell overexpression, thus manifesting itself as a typical case of dose-sensitive diseases. To identify small molecule compounds that can mediate the expression of PMP22 we developed a phenotypic assay screening strategy by utilizing genome editing techniques to construct Schwann cell lines containing novel reporter technology to monitor the transcriptional or translational regulation of PMP22. For high sensitivity we use a bioluminescent reporter system embedded in the 3' UTR of the PMP22 gene (S16(c9) Pmp22-F2sN) to identify compounds that inhibit gene expression. […] We can further discriminate the effect of all transcriptionally active molecules on PMP22 translation or stability with an assay that incorporates a short NLuc peptide (HiBiT) at the C-terminus of expressed PMP22 (S16(f8) PMP22-HiBiT) allowing alpha complementation and luminescence detection of membrane-associated PMP22 protein. These assays were screened against the NCATS Sytravon Library Collection. Miniaturization of these assays to 1536-well plate format for quantitative high throughput screening (qHTS) yielded rich data sets immediately from the qHTS assay (S16(c9) Pmp22-F2sN), when compared with data from a cell viability assay (Cell TiterGlo) to identify compounds that decreased the output signals through cellular toxicity to streamline the selection process of actives for subsequent characterization using the HiBiT assay (S16(f8) PMP22-HiBiT).
Cell-based coincidence reporter assay to measure PMP22 gene transcription in S16 Pmp22-F2sN cells PROTOCOL TABLE (format as described by Inglese J, Shamu CE and Guy RK. 2007) SEQUENCE No. (e.g., 1, 2, 3, etc.); […] (e.g., Cells, Incubation, Reagent, etc.); VALUE and DESCRIPTION. 1. Cells. Add 500-1,000 cells in 4 uL in growth media (DMEM High Glucose, No Phenol Red media + 10% heat-inactivated FBS + 1% Pen/Strep supplemented media) per well into Greiner 1536-well white/solid bottom high base, TC-treated plates. 2. Compounds. Library compounds and controls added at 23nL per well, transferred by Pin Tool. 3. Incubation. Incubate plates at 37C, 5% CO2, 95% RH for 24 h. 4. Reagent. Add 3.5uL Nano-Glo Dual-Luciferase Reporter Assay System reagent 1: Lysis and FLuc reagent per well of Greiner 1536-well plates. 5. Incubation. Incubate plates at room temperature for 10 min., protect from light. 6. Detector. FLuc luminescence measured using CCD-based camera (Viewlux). 7. Reagent. Add 3.5uL Nano-Glo Dual-Luciferase Reporter Assay System reagent 2: Stop&Glo reagent per well of Greiner 1536-well plates. 8. Incubation. Incubate plates at room temperature for 10 min., protect from light. 9. Detector. NLuc luminescence measured using CCD-based camera (Viewlux). NOTES (numbers refer to Sequence numbers above; values are from representative experiments) 6. Luminescence Read #1 (FLuc): Clear filter; Exposure = 10 sec, Gain = High, Speed = Slow, Binning = 2X 9. Luminescence Read #2 (NLuc): Clear filter; Exposure = 1 sec, Gain = High, Speed = Slow, Binning = 2X REFERENCES: 1. Inglese J, Shamu CE and Guy RK, Reporting data from high throughput screening of small molecule libraries, Nature Chemical Biology, 2007, 3(8): 438-441. doi.org/10.1038/nchembio0807-438 2. Yasgar A, Shinn P, Jadhav A, Auld DS, Michael S, Zheng W, Austin CP, Inglese J and Simeonov A, Compound Management for Quantitative High-Throughput Screening. J. Assoc. Lab. Auto., 2008, 13: 79-89. doi: 10.1016/j.jala.2007.12.004
% is scaled to controls: 0 for no effect and ±100 for the full control effect; potency is read from the fitted curve at half-maximal effect.

Compound | activity change, negative = inhibition | Potency
O=C(CSc1oc(-c2ccc(F)cc2)nc1S(=O)(=O)c1ccc(Br)cc1)NC1CCCCC1 | 0.395% (inactive) | 
CCCn1c2ccccc2c2cnn(CC(=O)NCCCOC(C)C)c(=O)c21 | -4.77% (inactive) | 
CCOC(=O)c1sc(NC(=O)/C=C/c2ccc(C(C)C)cc2)c(C(=O)OCC)c1C | -30.7% (inactive) | 
Cc1nc2ccc(S(=O)(=O)NC(C(=O)NCc3ccccc3Cl)C(C)C)cc2s1 (configuration not stated) | -9.19% (inactive) | 
CCOc1ccccc1NC(=O)Cn1nnc(C(=O)NCc2cccs2)c1N |  | 0.401 µM (active)
NC(=O)CSc1nc2c(oc3ccccc32)c(=O)n1Cc1ccccc1 | -17.2% (inactive) | 
O=C(NCCc1ccccc1)c1ccc2c(c1)N(Cc1ccc(F)cc1)C(=O)c1ccccc1S2(=O)=O | -29% (inactive) | 
COc1ccc(S(=O)(=O)Nc2cc3c(C(=O)OC(C)C)c(C)oc3c3ccccc23)cc1 |  | 11.3 µM (active)
CCCCn1c(=N)c(S(=O)(=O)c2ccccc2)cc2c(=O)n3cccc(C)c3nc21 | -13.2% (inactive) | 
CC1CCN(S(=O)(=O)c2ccc3c(c2)N(CC(=O)NCCc2ccccc2)C(=O)CO3)CC1 | -25.2% (inactive) | 
O=C(CC1Oc2ccccc2NC1=O)NCc1ccc(F)cc1 (configuration not stated) | -7.34% (inactive) | 
CCCCOc1ccc(CN2C(=O)C(=O)c3cc(Br)cc(C)c32)cc1OC |  | 4.5 µM (active)
COc1cc(C)ccc1OCCSc1nc2ccc(NC(=O)c3ccc(C)cc3)cc2s1 | -8.04% (inactive) | 
O=S(=O)(Nc1ccc2nc(-c3cccc(Cl)c3)oc2c1)c1ccccc1 | -19.7% (inactive) | 
CCOc1ccc(NC(=O)C2CCN(S(=O)(=O)c3cc(-c4noc(C)n4)ccc3C)CC2)cc1 | -42.5% (inactive) | 
COc1ccc(-c2nc(S(=O)(=O)c3ccccc3)c(N3CCCCC3)o2)cc1 | -26.4% (inactive) | 
CCOC(=O)C1CCN(c2ncnc3c2c(-c2ccccc2)cn3-c2cccc(C)c2)CC1 | 29.9% (inactive) | 
COc1ccc(N2CCN(Cc3nc4c(c(=O)[nH]c(=O)n4C)n3Cc3ccc(Cl)cc3)CC2)cc1 | -16.2% (inactive) | 
Cn1nnnc1SCCCNCc1ccc(Cl)cc1 | 0.621% (inactive) | 
COc1ccc(-c2cc(C(=O)NCc3cc(OC)c(OC)c(OC)c3)[nH]n2)cc1 | -8.61% (inactive) | 
Cc1cc(F)ccc1NS(=O)(=O)c1ccc(-n2cccn2)cc1 |  | 15 µM (active)
CCc1ccc(NC(=O)CSc2nc3c([nH]c4ccccc43)c(=O)n2-c2cccc(OC)c2)cc1 | -1.32% (inactive) | 
COc1ccccc1CCNC(=O)c1cccn1-c1nnc(N2CCCCC2)s1 | -23.5% (inactive) | 
O=C(CSc1nccn1Cc1ccc(F)cc1)NCc1ccccc1 | 0.174% (inactive) | 

Compound | activity change, negative = inhibition | Potency
COc1cc2c(cc1OC)C(COc1ccc(F)cc1)N(C(=O)c1ccccc1F)CC2 (configuration not stated) | 0.344% (inactive) | 
O=C(c1ccc2c(c1)N(Cc1ccccc1F)C(=O)c1ccccc1S2(=O)=O)N1CCOCC1 | -4.6% (inactive) | 
CCOC(=O)c1ccc(NC(=O)C2CC(=O)NC(=Nc3ccc(C)c(C)c3)S2)cc1 (configuration not stated) | -24.1% (inactive) | 
COc1cccc(C(=O)N(Cc2cccc(Cl)c2)Cc2ccco2)c1 | -23.2% (inactive) | 
O=C(Nc1ccc(F)cc1F)c1cnn(-c2ccc(F)cc2)c1-n1cccc1 | 1.78% (inactive) | 
COc1ccc(C)cc1N(C)C(=O)c1c(C)oc2ncnc(N3CCOCC3)c12 | -13.9% (inactive) | 
COc1ccccc1-c1noc(-c2ccc(NCc3ccccc3)c([N+](=O)[O-])c2)n1 | -5.34% (inactive) | 
CCCN(CCC)CCCNC(=O)Cn1ncc2c3ccccc3n(Cc3ccccc3)c2c1=O | -19.1% (inactive) | 
CCCn1c2ccccc2c2cnn(CC(=O)NCC3CCN(Cc4ccc(C)cc4)CC3)c(=O)c21 |  | 18.9 µM (active)
COc1cc(OC)c(NC(=O)c2nc(-c3ccncc3)no2)cc1Cl | -11.9% (inactive) | 
CCc1cnc2c(c1SCC(=O)N1CCC(C)CC1)c(=O)n(C)c(=O)n2C | -1.6% (inactive) | 
O=C(NCc1ccccc1Cl)c1cccn1-c1nnc(N2CCCCC2)s1 | -13.1% (inactive) | 
CCC(=O)Nc1ccc(C)cc1-c1nc2ccccc2n(Cc2ccccc2)c1=O | 1.15% (inactive) | 
CCOC(=O)c1c(NC(=O)c2cc(CC)on2)sc(C(C)=O)c1C | 10.7% (inactive) | 
Cc1c(Cl)cccc1NC(=O)Cn1cc(C(=O)c2cccs2)c2ccccc21 |  | 8.91 µM (active)
COc1ccccc1-c1cc(C(F)(F)F)nc(S(=O)(=O)CCCC(=O)Nc2ccc(F)cc2F)n1 |  | 11.3 µM (active)
O=C(Cc1ccccc1)Nc1sc2c(c1C(=O)Nc1ccc(Br)cc1)CCC2 | -32.6% (inactive) | 
CC1CCN(CCCNC(=O)CN2C(=O)CSc3ccc(S(=O)(=O)N4CCCCC4)cc32)CC1 | -33% (inactive) | 
O=c1c2cccnc2n(Cc2cccc(F)c2)c(=O)n1Cc1ccccc1Cl | 14.6% (inactive) | 
CCCn1c2ccccc2c2cnn(CC(=O)N3CCCC(C(=O)OCC)C3)c(=O)c21 (configuration not stated) | -19.6% (inactive) | 
CCOC(=O)Cc1ccc(NC(=O)Nc2c[nH]c(=O)[nH]c2=O)cc1 | 8.78% (inactive) | 
Cc1cccc(C2CC(=O)Oc3c2c(=O)n(C)c2ccccc32)c1 (configuration not stated) | -18.4% (inactive) | 
Cc1ccc(CCNC(=O)c2nnc(Cc3cccc(F)c3)o2)cc1 | -14.3% (inactive) | 
